According to PubChem BioAssay (NCI):
Where “and” joins values, the source holds several entries; their conditions need not be identical. Identical values can stand only once. The panel holds about 79,000 compounds, 15% with a hit somewhere; the sample as a whole holds those more often. No stated cut-off is given here; in the data, active means growth inhibition above about 70%; inactive means the rest.

Tests used:
[1] = NCI Yeast Anticancer Drug Screen. Data for the rad50 strain (AID 155);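 further: 0% = growth of vehicle-only cultures of the same strain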; details: S. cerevisiae rad50 strain growth inhibition, hits give high values; at 50.0 µM unless noted
In short: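 DNA repair mutant yeast, compound exposure, growth read-out; inhibition is taken relative to vehicle.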

[2] = NCI Yeast Anticancer Drug Screen. Data for the sgs1 mgt1 strain (AID 161);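 further: 0% = growth of cultures given vehicle only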; details: S. cerevisiae sgs1 mgt1 strain, hits give high values; at 50.0 µM unless noted
In short: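 Growth of a repair-deficient yeast mutant was monitored after compound treatment and expressed as inhibition relative to vehicle-treated cultures.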

[3] = NCI Yeast Anticancer Drug Screen. Data for the cln2 rad14 strain (AID 165);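 further: 0% = growth equal to vehicle treated cultures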; details: S. cerevisiae cln2 rad14 strain, hits give high values; at 50.0 µM unless noted
In short: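 Strain: cln2 rad14 yeast, altered in cell cycle control and DNA damage repair. Read-out: growth inhibition vs vehicle.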

[4] = NCI Yeast Anticancer Drug Screen. Data for the bub3 strain (AID 167); details: S. cerevisiae bub3 mutant strain, hits give high values; at 50.0 µM unless noted
In short: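 In this screen, a yeast mutant lacking normal mitotic checkpoint function is challenged with compound. Relative growth versus vehicle gives the inhibition value.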

[5] = NCI Yeast Anticancer Drug Screen. Data for the mlh1 rad18 strain (AID 175); details: S. cerevisiae mlh1 rad18 strain growth inhibition, hits give high values; at 50.0 µM unless noted
In short: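 A repair-deficient yeast strain is exposed to test compound, and growth is scored relative to vehicle-treated controls.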

Measured: growth inhibition

O=C(c1ccc(Cl)cc1)N1CCC(CCCc2ccccc2)CC1
inactive: [1] -2.2% | [2] -4.3% | [3] 5.05% | [4] 12.8% | [5] -3.2%

CCCC1SCC(=O)N1c1nncs1 (stereo not given)
inactive: [1] 6.5% | [2] -23.2% | [3] -29.1% | [4] -8% | [5] -30.6%

Cc1cccc(Cl)c1NC(=O)c1c(Cl)c(Cl)c(Cl)c(Cl)c1C(=O)O
inactive: [1] 11.4% | [2] -0.35% | [3] -30.1% | [4] -1.65% | [5] 22.2%

CCCC1N[C@H](C(=O)O)CS1 (stereo not given in full)
inactive: [1] 15.7% | [2] -1.85% | [3] 7.2% | [4] 10.1% | [5] -3.85%

Cn1c(Nc2ccccc2)c(C=Nc2ccccc2)c(=O)n(C)c1=O
inactive: [1] -2.15% | [2] -7.85% | [3] 7.55% | [4] -22.6% | [5] -0.9%

CC(=O)c1ccc2c(c1)sc1ccccc12
inactive: [1] 66.9% | [2] -6.4% | [3] -2.25% | [4] 28.5% | [5] 55.9%

CCCCCCCCCCCCCCCCCC(=O)N/N=C/c1cc(C(C)(C)C)c(O)c(C(C)(C)C)c1
inactive: [1] -32.6% | [2] -14.1% | [3] -35.2% | [4] -1.1% | [5] 2.45%

O=C(CN1CCCCCC1)Nc1ccc2c(c1)C(=O)c1ccc(NC(=O)CN3CCCCCC3)cc1C2=O
inactive: [1] -12.3% | [2] 51.1% | [3] 38.6% | [4] 8.95% | [5] 36.4%

O=C(CCCN1CCC2(CC1)C(=NC1CCCCC1)NC(=O)N2c1ccccc1)c1ccc(F)cc1
inactive: [1] -10.8% | [2] -3% | [3] 3.45% | [4] 13.7% | [5] -6.85%

COc1ccc2c(c1)c(COC(C)=O)c(C)c[n+]2[O-]
inactive: [1] 25.1% | [2] 42.1% | [3] 16.6% | [4] 22.1% | [5] 52.9%

c1ccc(-c2nc3ccccc3s2)cc1
inactive: [1] 25.2% and 18.6% | [2] 24.1% and -17.9% | [3] 23.8% and -20.2% | [4] 8.55% and -4.35% | [5] 40.4% and 2.6%

Cc1ccc(C(=O)c2ccc([N+](=O)[O-])cc2)cc1
inactive: [1] -21.1% | [2] -34.5% | [3] -50% | [4] 8.3% | [5] -41.1%

C/C(=C\c1ccccc1)c1ccccn1
inactive: [1] -2.25% and -1.9% | [2] -6.25% and 10.8% | [3] -68.8% and -22.6% | [4] -19.1% and 15.2% | [5] -7.4% and 8.3%

CCOCCOC(=O)COc1ccccc1
inactive: [1] 12.8% | [2] 17.6% | [3] 7% | [4] -7.85% | [5] 3.65%

CCCCCCCOC(=O)C1(O)CCCCC1
inactive: [1] 6.1% | [2] 6.65% | [3] 32.5% | [4] 16.8% | [5] -16.6%

COc1ccc(CNC(=O)CC(C)=O)cc1
inactive: [1] -6.7% | [2] 3.35% | [3] 7.25% | [4] 13% | [5] 0.95%

CC(C)(Nc1ccccc1)C(=O)OC(C)(C)C(=O)Nc1ccccc1
inactive: [1] -7% | [2] -12.4% | [3] 2.05% | [4] -6.45% | [5] -7.4%

CC1CCCCN1C(=O)Nc1ccc(Cl)cc1[N+](=O)[O-] (stereo not given)
inactive: [1] 9.3% | [2] 29.6% | [3] -15.6% | [4] 64.3% | [5] 42.4%

O=C(O)CCSCCC(=O)O
inactive: [1] -22.8% | [2] -29.4% | [3] -48.4% | [4] -13.6% | [5] 22.4%

CC(C)CCCC(C)[C@H]1CCC2C3CC=C4C[C@@H](OC(=O)CC(CC(=O)[O-])C(=O)[O-])CC[C@]4(C)C3CC[C@@]21C.N.N.[Pt+4] (stereo not given in full)
inactive: [1] 26.2% | [2] 11.7% | [3] 4.2% | [4] 12.6% | [5] 0.35%

O=C1NC(N2CCOCC2)=N/C1=C\c1cccs1
inactive: [1] -8.45% | [2] 13.2% | [3] 32.3% | [4] 1.05% | [5] -34%

CCCc1onc(-c2noc(CCC)c2CC)c1CC
inactive: [1] 15.8% | [2] -1.9% | [3] 9.85% | [4] -19.4% | [5] 15.7%

O=C(O)C1(F)CC1(c1ccccc1)c1ccccc1 (stereo not given)
inactive: [1] -4.7% | [2] 14.5% | [3] -38.2% | [4] 5.6% | [5] -7.8%

c1cncc(C2N3CCCCC3[C@@H]3c4[nH]c5ccccc5c4CCN23)c1 (stereo not given in full)
inactive: [1] -26.6% | [2] -22.8% | [3] -8.25% | [4] -15.1% | [5] -26.9%
